# Rows were chosen to be rich in hits. Some 11% of all compounds tested hit in one or more screens of this group.
# ALDH1A1 block: qHTS Assay for Inhibitors of Aldehyde Dehydrogenase 1 (ALDH1A1) | Purified ALDH1A1, NADH fluorescence, propionaldehyde substrate | AID 1030, 2008 | Aldehyde dehydrogenase 1A1 (Homo sapiens), P00352 | hit rate 7.3% among 220,000 | Potency, µM (doses to about 75.3 µM), usual class: inhibitors
# Target sequence (P00352 whole entry, looked up): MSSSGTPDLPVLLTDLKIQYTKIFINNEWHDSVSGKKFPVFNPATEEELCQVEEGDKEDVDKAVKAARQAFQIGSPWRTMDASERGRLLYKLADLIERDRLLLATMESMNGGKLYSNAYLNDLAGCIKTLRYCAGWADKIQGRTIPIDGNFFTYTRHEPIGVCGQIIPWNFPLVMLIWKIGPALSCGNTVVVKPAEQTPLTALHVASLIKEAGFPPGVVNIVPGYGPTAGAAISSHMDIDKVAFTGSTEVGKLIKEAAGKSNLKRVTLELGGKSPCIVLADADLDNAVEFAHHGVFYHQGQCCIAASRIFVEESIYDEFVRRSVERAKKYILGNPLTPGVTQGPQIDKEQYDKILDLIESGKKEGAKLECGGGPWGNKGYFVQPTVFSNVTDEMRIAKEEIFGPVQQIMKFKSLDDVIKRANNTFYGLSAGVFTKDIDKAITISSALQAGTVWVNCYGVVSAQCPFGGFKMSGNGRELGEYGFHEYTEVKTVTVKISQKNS
# PNC inhibitor: High Content Assay for Compounds that inhibit the Assembly of the Perinucleolar Compartment; PC3M PTB-GFP, PNC prevalence imaging, 16 h; hits give low values; activity change (PNC), negative = inhibition, % at 10 µM; hit rate 3.1% among 140,000; AID 2417, 2010;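 active means readout at or below -70, meaning at least 70% loss of cells showing the perinucleolar compartment, a nuclear body marking cancer cells; inconclusive means readout between -30 and a set limit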
#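 Read-out is percentage of cells bearing a perinucleolar compartment, from automated 20x imaging of fixed, Hoechst-stained PC3M PTB-GFP cells. Cells were seeded 4 h, then exposed 16 h to compound (23 nl of library stock) in duplicate plates.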
# HPGD inh: qHTS Assay for Inhibitors of HPGD (15-Hydroxyprostaglandin Dehydrogenase). AID 894, 2007. hit rate 4.3% among 150,000. Potency, µM, most hits filed as inhibitors. purified HPGD, NADH fluorescence kinetic, PGE2 substrate
#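 20 nM HPGD preincubated 15 min at room temperature with compound in 50 mM Tris-HCl pH 8, 0.01% Tween 20. Started with 1 mM NAD+ and 30 uM prostaglandin E2; NADH fluorescence (360/450 nm) read 5 times over 30-s intervals, last minus first.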
# Numbers stand for hits; - = inactive; ? = inconclusive; . = no result shown; [ ] = dose if it differs, or a comment. Unless noted, the call rests on the fitted dose curve; in most records, active means well fitted inhibition curve with a large enough effect (not every such curve was filed as active); inconclusive means small, poorly fitted or top-dose-only effect, or another doubt; inactive means no such curve, though single readings can be large or run the other way.
SMILES,ALDH1A1 block,PNC inhibitor,HPGD inh
COc1ccc(OC)c(CCNC(=O)CSc2ccsc2[N+](=O)[O-])c1,13µM,.,.
CCNc1nc(NCC)nc(Oc2ccc(OCc3ccccc3)nn2)n1,-,.,.
CCOC(=O)C1=C(Nc2ccccc2)CC(C)(O)C(C(=O)OCC)C1c1ccc(Cl)cc1 (configuration not stated),-,-,-
C/C(=N\Nc1nc(-c2cc(C)ccc2C)cs1)c1cc2c(ccc3ccccc32)oc1=O,-,-,-
Cc1cccc(NC(=O)CNc2cc(C)ccc2C)c1,?,-,-
Cc1ccc(N2C(=O)[C@@H]3[C@H](C2=O)[C@H]2C=C(C(=O)c4ccccc4)C=CN2[C@@H]3C(=O)c2ccc(Cl)cc2)cc1,25.1µM,?,39.8µM
CCN1CCN(C(=O)N[C@H](C(=O)N[C@@H]2C(=O)N3C(C(=O)O)=C(CSc4nnnn4C)CS[C@@H]23)c2ccc(O)cc2)C(=O)C1=O,-,.,-
COc1ccc(NC(=S)Nc2cccc3cnccc23)cc1,25.1µM,-,-
COc1ccc(C(=O)NCC(=O)NCC(=O)OCc2ccc(Br)cc2)cc1,-,.,.
COc1cc2c(cc1OC)C(C(=O)c1ccc(OC)c(OC)c1O)=NCC2,-,.,?
COc1ccc(CCn2c(-c3ccc(C(C)(C)C)cc3)n[nH]c2=S)cc1OC,-,.,.
Cc1cccc(OCc2nnc(N)s2)c1C,-,-,-
O=C(O)CCCCCNc1ccc2nsnc2c1[N+](=O)[O-],-,-,28µM
CN(C(=O)CCn1c(=S)oc2ccccc21)c1ccc(F)cc1,-,.,.
COC(=O)C(CC(C)C)NC(=O)C(N)Cc1ccccc1 (configuration not stated),-,-,-
CCOC(=O)C1=NOC(CNc2ncc(C(F)(F)F)cc2Cl)C1 (configuration not stated),-,.,.
COc1ccc(NC(=O)Nc2ccc(OC)cc2)cc1,-,-,-
N#CC1=C2SCN(c3ccccc3)CN2C(=O)CC1c1ccccc1Cl (configuration not stated),3.2µM,-,7.9µM
CCOC(=O)c1c(C)oc2c1c(CN1CCN(C(=O)OCC)CC1)c(O)c1ccccc12,1.6µM,-,-
CC1(C)Cc2ccccc2-c2nnc(-c3ccccc3)n21,-,-,-
NS(=O)(=O)c1ccc(NC(=S)Nc2nn(Cc3ccc(Cl)cc3Cl)cc2Cl)cc1,?,-,-
CC1(C)CC(=O)C2=C(C1)Nc1ccccc1NC2c1cccnc1 (configuration not stated),-,?,-
CCC(=O)Nc1cc(C(=O)OCC(=O)c2ccccc2)ccc1C,-,-,-
CCOC(=O)c1c(C)oc2c1c(CN1CCN(CCO)CC1)c(O)c1ccccc12,0.35µM,.,.
CCn1c(-c2ccc(F)cc2)cnc1SCC(=O)N1CCCCC1C (configuration not stated),?,-,-
SMILES,ALDH1A1 block,PNC inhibitor,HPGD inh
O=C(Cc1cccs1)N/N=C/C=C\c1ccco1,25.1µM,-,-
CCOCCCNC(=O)C(c1ccc(OC)cc1)N(Cc1ccc2c(c1)OCO2)C(=O)c1ccccc1O (configuration not stated),2µM,.,.
Cc1nn(C(C)C)c(C)c1CN1CCCC(C(=O)c2cccc(OC(C)C)c2)C1 (configuration not stated),-,.,.
COc1cc(/C=N/NC(=O)c2cc(-c3ccco3)nc3ccccc23)cc(OC)c1O,22µM,.,.
O=C(CN(CCc1ccccc1)S(=O)(=O)c1ccc(Cl)cc1)N/N=C/c1ccccc1C(=O)O,-,.,.
Clc1ccccc1-c1nccc(NCc2cccs2)n1,14.1µM,.,.
CCOC(=O)c1sc2nc(COC(=O)c3c(F)cccc3F)[nH]c(=O)c2c1C,-,.,.
CCCCCCCCCCCCCC(=O)N[C@H](C)[C@@H](O)c1ccccc1,-,.,-
CN(C)C(=O)c1nc2ccc(Cl)cn2c1CNCc1ccccc1OC(F)(F)F,-,.,.
COc1cc(OC)cc(C(=O)NC(=S)N2CCCCCC2)c1,-,.,.
CCCCn1c(=O)c2c(c3ccccc31)OCC(=O)N2,20µM,-,-
COC(=O)c1cc(C(=O)OC)cc(N2C(=O)CC(NNC(=O)c3ccccc3Br)C2=O)c1 (configuration not stated),-,-,-
COc1ccc(Cl)cc1NC(=O)C(=O)N/N=C/c1cc(C)n(-c2ccc(C)cc2)c1C,?,?,-
CC(Sc1nc2c(cc1C#N)CCCCC2)C(=O)O (configuration not stated),-,.,.
CNC(=O)c1cc(C(=O)c2ccccc2C(F)(F)F)c[nH]1,-,.,.
O=C(/C=N/O)Nc1cccnc1,-,-100,-
COCCN1CCC(CNCc2cn(-c3cc(C)ccc3C)nc2-c2ccccc2)C1 (configuration not stated),-,.,.
CC(=O)C(C(C)=O)C1(O)C(=O)c2ccccc2C1=O,1.58µM,-,-
Cn1c(=O)[nH]c2sc3c(c2c1=O)CC(C)(C)OC3,-,?,?
CC(OC(=O)Cc1c(F)cccc1Cl)C(=O)NCCC1=CCCCC1 (configuration not stated),-,-,-
COc1ccc2cc(C(=O)C3CCCN(C(=O)/C=C/c4ccccn4)C3)ccc2c1 (configuration not stated),-,.,.
CC(=O)c1ccc(O)c(CN(C2CCCCC2)C2CCCCC2)c1O,-[13.5 µM],.,-
COC(=O)c1ccc2c(=O)n(CCCCCC(=O)O)c(=S)[nH]c2c1,14µM,?,?
O=C(O)Cn1cc(/C=C2\SC(=O)N(c3ccccc3)C2=O)c2ccccc21,22µM,.,.
CCOC(=O)c1c(C)oc2ccc(O)c(CN3CCCCC3)c12,-,-,-
SMILES,ALDH1A1 block,PNC inhibitor,HPGD inh
COc1ccc(CCn2c(=O)c3cccnc3n(Cc3cccc([N+](=O)[O-])c3)c2=O)cc1OC,-,.,.
CCN(CC)C(=O)CSc1nc2cccnc2n1-c1ccccc1OC,?,-,-
CS(=O)(=O)Nc1ccc(C(=O)NCCSCc2ccccc2)cc1,11.2µM,.,.
O=C(c1ccc(N2CCCC2=O)cc1)N1CCN(c2ccccc2)CC1,-,-,-
Cc1ccccc1-c1nn2c(-c3ccccc3)nnc2s1,?,-,28.2µM
O=C(N=C1c2ccccc2CN1c1ccc(F)cc1)c1ccc(Cl)nc1,28.2µM,-,-
O=C(OCn1ncc(Cl)c(Cl)c1=O)c1ccccc1Cl,2µM,-,-
CCOc1cc2[nH]c(=O)n(Cc3ccc(C(=O)NCCCN4CCC(C)CC4)cc3)c(=O)c2cc1OCC,-,.,.
CCN(CC)S(=O)(=O)c1ccc(NC(=O)Cc2cccs2)cc1,-,.,.
CCN(CC)C(=O)Oc1ccc2c(=O)c(-c3ccc(OC)cc3)c(C)oc2c1,14.1µM,?,-
CC1Oc2ccccc2N(CC(=O)N(Cc2ccccc2)Cc2ccccn2)C1=O (configuration not stated),-,?,-
CCN1C(=O)/C(=C/c2ccc(N3CCCC3)cc2)NC1=S,12.6µM,-,-
COc1ccc2nc(/N=C/c3c(C)[nH]n(-c4ccc(C)cc4C)c3=O)sc2c1,-,-,?
COc1ccc2c(c1)CC/C(=C/c1ccco1)C2=O,?,-,?
O=C(N=c1ccn(-c2nc3ccccc3nc2NS(=O)(=O)c2ccc(Cl)cc2)cc1)c1ccccc1Cl,0.63µM,.,.
